Results taken from PubChem BioAssay (EPA / NIEHS).
More than one record can exist for a structure, and the calls need not agree. The source made the active and inactive calls. Rule for the calls: active = hit-call score of the fitted dose curve at least 0.9, where 1 is the maximum; inactive = score below 0.9.

How the values were obtained:
[1] = CEETOX_H295R_TESTO: CeeTox H295R High-throughput Steroidogenesis Assay for Testosterone (TESTO) (AID 2283457); conditions: actives raise or lower the signal;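 for AC50: cells exposed to chemicals for 48 h before medium collection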
Outline: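 Steroidogenesis in H295R cells following OECD 456 with minor changes; 48 h exposure. Medium testosterone by HPLC-MS/MS, DMSO as baseline, with MTT viability run in parallel.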

[2] = read-out: Forkhead box O3 (FOXO3), FOXO3 (gene 2309); test: LTEA_HepaRG_FOXO3: Life Technologies and Expression Analysis (LTEA) Assay for Forkhead box O3 (FOXO3) using HepaRG (AID 2283459); conditions: mRNA level, 48 h; actives raise or lower the signal
Outline: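 FOXO3 transcript measured by qRT-PCR (normalized to ACTB, GAPDH, POLR2A) after 48 h exposure of HepaRG cells in serum-free induction medium. Duplicates, eight half-log concentrations up to 100 uM, 0.5% DMSO; gain or loss fitted against DMSO.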

[3] = read-out: ABC Transporter (ABCB1), ABCB1 (gene 5243); test: LTEA_HepaRG_ABCB1: Life Technologies and Expression Analysis (LTEA) Assay for ABC Transporter (ABCB1) using HepaRG (AID 2283460); conditions: mRNA level, 48 h; actives raise or lower the signal
Outline: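 ABCB1 transcript level measured by TaqMan qRT-PCR against three housekeeping genes after 48 h chemical exposure of differentiated HepaRG cells. Top concentration 100 uM, half-log steps, eight points, 0.5% DMSO vehicle; bidirectional fit relative to DMSO.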

[4] = read-out: growth arrest and DNA damage 45 (GADD45B), GADD45B (gene 4616); test: LTEA_HepaRG_GADD45B: Life Technologies and Expression Analysis (LTEA) Assay for growth arrest and DNA damage 45 (GADD45B) using HepaRG (AID 2283461); conditions: mRNA level, 48 h; actives raise or lower the signal
Outline: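 Human HepaRG monolayers receive chemicals for 48 h at eight half-log concentrations, highest 100 uM, in 0.5% DMSO. Expression is measured by TaqMan qRT-PCR and normalized to ACTB, GAPDH and POLR2A.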

[5] = read-out: ABC Transporter (ABCC3), ABCC3 (gene 8714); test: LTEA_HepaRG_ABCC3: Life Technologies and Expression Analysis (LTEA) Assay for ABC Transporter (ABCC3) using HepaRG (AID 2283462); conditions: mRNA level, 48 h; actives raise or lower the signal
Outline: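 Transcriptional change of ABCC3 in HepaRG after 48 h treatment, determined by qRT-PCR normalized to endogenous controls. Concentrations spanned eight half-log steps to 100 uM in 0.5% DMSO.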

[6] = read-out: ABC Transporter (ABCB11), ABCB11 (gene 8647); test: LTEA_HepaRG_ABCB11: Life Technologies and Expression Analysis (LTEA) Assay for ABC Transporter (ABCB11) using HepaRG (AID 2283463); conditions: mRNA level, 48 h; actives raise or lower the signal
Outline: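 ABCB11 transcript levels quantified by TaqMan qRT-PCR against three housekeeping genes after 48 h chemical exposure of HepaRG cultures. Concentrations up to 100 uM in half-log steps, 0.5% DMSO vehicle; both induction and suppression scored.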

[7] = read-out: Broad substrate specificity ATP-binding cassette transporter ABCG2 (Homo sapiens) (UniProt Q9UNQ0); test: LTEA_HepaRG_ABCG2: Life Technologies and Expression Analysis (LTEA) Assay for ABC Transporter (ABCG2) using HepaRG (AID 2283465); conditions: mRNA level, 48 h; actives raise or lower the signal
Outline: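 ABCG2 transcript was quantified by TaqMan qRT-PCR against three housekeeping genes in HepaRG cells. Cells were treated in duplicate for 48 h across an 8-point half-log series up to 100 uM, with 0.5% DMSO vehicle. Gain or loss versus DMSO was fit.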

[8] = read-out: ATP-citrate lyase (ACLY), ACLY (gene 47); test: LTEA_HepaRG_ACLY: Life Technologies and Expression Analysis (LTEA) Assay for ATP-citrate lyase (ACLY) using HepaRG (AID 2283466); conditions: mRNA level, 48 h; actives raise or lower the signal
Outline: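 ACLY mRNA quantified by qRT-PCR on Fluidigm arrays against three housekeeping genes, after 48 h chemical treatment of HepaRG cells (top concentration 100 uM, half-log steps, 0.5% DMSO vehicle). Up- or down-regulation fitted relative to DMSO.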

[9] = read-out: Peroxisomal acyl-coenzyme A oxidase 1 (ACOX1) gene, ACOX1 (gene 51); test: LTEA_HepaRG_ACOX1: Life Technologies and Expression Analysis (LTEA) Assay for Peroxisomal acyl-coenzyme A oxidase 1 (ACOX1) gene using HepaRG (AID 2283467); conditions: mRNA level, 48 h; actives raise or lower the signal
Outline: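 ACOX1 transcript levels were quantified by TaqMan qRT-PCR against three housekeeping genes after 48 h chemical exposure of differentiated human HepaRG cells. Exposure used eight half-log steps topping at 100 uM, 0.5% DMSO vehicle, in duplicate. Bidirectional curve fits were made relative to DMSO.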

[10] = read-out: Alkaline Phosphatase, Placental (ALPP) gene, ALPP (gene 250); test: LTEA_HepaRG_ALPP: Life Technologies and Expression Analysis (LTEA) Assay for Alkaline Phosphatase, Placental (ALPP) gene using HepaRG (AID 2283468); conditions: mRNA level, 48 h; actives raise or lower the signal
Outline: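 Using human liver HepaRG cells, chemicals are tested in duplicate over 48 h at half-log concentrations topping at 100 uM; phenobarbital 1 mM serves as induction control. ALPP mRNA change by qRT-PCR, bidirectional fit against vehicle.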

[11] = read-out: Bcl-2 (BAD) gene, BAD (gene 572); test: LTEA_HepaRG_BAD: Life Technologies and Expression Analysis (LTEA) Assay for Bcl-2 (BAD) gene using HepaRG (AID 2283469); conditions: mRNA level, 48 h; actives raise or lower the signal
Outline: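 Read-out: qRT-PCR of BAD mRNA, normalized to three housekeeping genes. Human HepaRG cultures got 48 h chemical exposure in 0.5% DMSO, duplicate eight-point half-log series topping at 100 uM. Gain or loss of signal fitted versus DMSO vehicle.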

[12] = read-out: Bcl-2 (BAX) gene, BAX (gene 581); test: LTEA_HepaRG_BAX: Life Technologies and Expression Analysis (LTEA) Assay for Bcl-2 (BAX) gene using HepaRG (AID 2283470); conditions: mRNA level, 48 h; actives raise or lower the signal
Outline: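 Gene expression measured by Fluidigm qRT-PCR with three housekeeping genes for normalisation. HepaRG cells, plated 48 h beforehand, treated 48 h at up to 100 uM (8-point, half-log) in 0.5% DMSO. Bidirectional fitting versus DMSO.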

[13] = read-out: adenosine kinase (ADK) gene, ADK (gene 132); test: LTEA_HepaRG_ADK: Life Technologies and Expression Analysis (LTEA) Assay for adenosine kinase (ADK) gene using HepaRG (AID 2283471); conditions: mRNA level, 48 h; actives raise or lower the signal
Outline: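 ADK expression quantified by qRT-PCR, normalised to three housekeeping genes, after 48 h exposure of HepaRG cells to eight concentrations (top 100 uM, half-log steps, duplicate, 0.5% DMSO). Up- or down-regulation fitted relative to vehicle.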

[14] = read-out: Alpha-fetoprotein (AFP) gene, AFP (gene 174); test: LTEA_HepaRG_AFP: Life Technologies and Expression Analysis (LTEA) Assay for Alpha-fetoprotein (AFP) gene using HepaRG (AID 2283472); conditions: mRNA level, 48 h; actives raise or lower the signal
Outline: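 AFP transcript measured by TaqMan qRT-PCR with three housekeeping genes for normalization, after 48 h chemical treatment of HepaRG cells (top 100 uM, half-log steps, 0.5% DMSO). Gain or loss fitted against vehicle.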

[15] = read-out: BCL2L11 (gene 10018); test: LTEA_HepaRG_BCL2L11: Life Technologies and Expression Analysis (LTEA) Assay for Bcl-2 (BCL2L11) gene using HepaRG (AID 2283473); conditions: mRNA level, 48 h; actives raise or lower the signal
Outline: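 Human hepatic HepaRG cultures are treated 48 h with test chemicals (maximum 100 uM, 0.5% DMSO vehicle). Expression of BCL2L11 is measured by qRT-PCR against ACTB, GAPDH and POLR2A, with activity in either direction scored relative to vehicle.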

[16] = read-out: Apolipoprotein A-V (APOA5) gene, APOA5 (gene 116519); test: LTEA_HepaRG_APOA5: Life Technologies and Expression Analysis (LTEA) Assay for Apolipoprotein A-V (APOA5) gene using HepaRG (AID 2283474); conditions: mRNA level, 48 h; actives raise or lower the signal
Outline: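 Concentration-response of APOA5 expression in HepaRG: eight half-log doses to 100 uM, 48 h, qRT-PCR normalized to ACTB/GAPDH/POLR2A, bidirectional fitting with 0.5% DMSO as baseline.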

[17] = read-out: Apoptosis regulator Bcl-2 (Homo sapiens) (UniProt P10415); test: LTEA_HepaRG_BCL2: Life Technologies and Expression Analysis (LTEA) Assay for Bcl-2 gene using HepaRG (AID 2283475); conditions: mRNA level, 48 h; actives raise or lower the signal
Outline: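 qRT-PCR of BCL2 transcript, normalized to three housekeeping genes (ACTB, GAPDH, POLR2A), after 48 h chemical exposure of HepaRG cells; concentrations top 100 uM with half-log dilutions, 0.5% DMSO vehicle, duplicates; changes up or down fitted relative to vehicle.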

[18] = read-out: Bcl-2 (BID) gene, BID (gene 637); test: LTEA_HepaRG_BID: Life Technologies and Expression Analysis (LTEA) Assay for Bcl-2 (BID) gene using HepaRG (AID 2283476); conditions: mRNA level, 48 h; actives raise or lower the signal
Outline: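 Duplicate 48 h treatments of HepaRG cells in serum-free induction medium spanned 100 uM downward in half-log steps, 0.5% DMSO. Transcript change quantified by qRT-PCR against three housekeeping genes, fitted up or down versus DMSO.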

[19] = read-out: ABC Transporter (ABCC2), ABCC2 (gene 1244); test: LTEA_HepaRG_ABCC2: Life Technologies and Expression Analysis (LTEA) Assay for ABC Transporter (ABCC2) using HepaRG (AID 2283464); conditions: mRNA level, 48 h; actives raise or lower the signal
Outline: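 After plating and 48 h culture, HepaRG medium is replaced with serum-free induction medium and chemicals are added (8 concentrations, max 100 uM, 0.5% DMSO) for 48 h. Total RNA then undergoes qRT-PCR for ABCC2 with housekeeping normalization.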

[20] = read-out: growth arrest and DNA damage 45 (GADD45A), GADD45A (gene 1647); test: LTEA_HepaRG_GADD45A: Life Technologies and Expression Analysis (LTEA) Assay for growth arrest and DNA damage 45 (GADD45A) using HepaRG (AID 2283458); conditions: mRNA level, 48 h; actives raise or lower the signal
Outline: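 GADD45A expression was measured by TaqMan qRT-PCR against three housekeeping genes (ACTB, GAPDH, POLR2A) after 48 h treatment of HepaRG cells. Eight-point half-log series up to 100 uM in 0.5% DMSO, run in duplicate.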

Measured: AC50

Chain of Apoptosis regulator Bcl-2 (Homo sapiens) (P10415 whole entry, looked up): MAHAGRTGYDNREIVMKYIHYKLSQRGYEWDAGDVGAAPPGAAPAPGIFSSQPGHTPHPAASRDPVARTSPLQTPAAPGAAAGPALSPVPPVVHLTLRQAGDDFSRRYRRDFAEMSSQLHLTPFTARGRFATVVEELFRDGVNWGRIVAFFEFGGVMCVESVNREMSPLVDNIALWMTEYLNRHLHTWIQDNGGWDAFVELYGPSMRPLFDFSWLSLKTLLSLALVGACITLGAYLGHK
Chain of Broad substrate specificity ATP-binding cassette transporter ABCG2 (Homo sapiens) (Q9UNQ0 whole entry, looked up): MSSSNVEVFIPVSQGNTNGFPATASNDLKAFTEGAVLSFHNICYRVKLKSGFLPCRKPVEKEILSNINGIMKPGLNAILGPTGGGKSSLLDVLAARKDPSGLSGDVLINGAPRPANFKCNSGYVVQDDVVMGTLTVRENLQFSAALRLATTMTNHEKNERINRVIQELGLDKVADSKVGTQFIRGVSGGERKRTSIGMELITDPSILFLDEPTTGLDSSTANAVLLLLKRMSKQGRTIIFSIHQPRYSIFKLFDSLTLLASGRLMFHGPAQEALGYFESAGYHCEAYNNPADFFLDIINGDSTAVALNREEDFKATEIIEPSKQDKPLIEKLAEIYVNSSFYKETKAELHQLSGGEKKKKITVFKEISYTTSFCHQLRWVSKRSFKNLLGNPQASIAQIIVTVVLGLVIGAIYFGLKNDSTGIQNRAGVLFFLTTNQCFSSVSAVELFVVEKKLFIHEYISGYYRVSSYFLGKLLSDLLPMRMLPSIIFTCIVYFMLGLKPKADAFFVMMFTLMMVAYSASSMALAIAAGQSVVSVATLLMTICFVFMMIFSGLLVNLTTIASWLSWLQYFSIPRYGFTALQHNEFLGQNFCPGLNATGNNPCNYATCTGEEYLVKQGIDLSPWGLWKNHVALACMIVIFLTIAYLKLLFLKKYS

CC(=O)S[C@@H]1CC2=CC(=O)CC[C@]2(C)[C@H]2CC[C@@]3(C)[C@@H](CC[C@@]34CCC(=O)O4)[C@H]12
active: [1] 0.828 µM | [6] 67 µM | [9] 50 µM | [13] 50 µM | [14] 43.4 µM | [16] 61.8 µM
not listed: [19] | [20]
inactive: all other assays above

N[C@@H](Cc1cc(I)c(Oc2ccc(O)c(I)c2)c(I)c1)C(=O)O
active: [3] 73.3 µM | [4] 7.94 µM | [6] 7.94 µM | [19] 7.94 µM | [7] 70.5 µM | [9] 7.94 µM | [14] 40 µM | [16] 69.9 µM
not listed: [1] | [20]
inactive: all other assays above

CC(C)(c1ccc(O)cc1)c1ccc(O)cc1
inactive: [1] | [2] | [3] | [4] | [5] | [6] | [19] | [7] | [8] | [10] | [11] | [12] | [13] | [14] | [15] | [16] | [17] | [18]
active: [1] 3.57 µM | [3] 50 µM

O=C(O)C1(C(=O)Nc2ccc(Cl)cc2Cl)CC1
active: [20] 80.7 µM | [3] 50 µM | [6] 61 µM | [7] 78.2 µM | [13] 79.4 µM | [14] 65.6 µM | [16] 74.9 µM
not listed: [1] | [9] | [19]
inactive: all other assays above

CCCCCCC(C)OC(=O)COc1nc(F)c(Cl)c(N)c1Cl (stereo unspecified)
not listed: [1] | [19]
inactive: all other assays above
